esBAF inh: Bmi1 luciferase reporter increase in mESCs, primary screen, esBAF inhibitor project, mouse ES cells, Bmi1 luciferase knock-in, single point | reporter increase, % at 12.5 µM | 2% of 350,000 active | 24 h; 100% = twice the neutral-well signal; in the data active = activation above about 40%; inconclusive = no clear call, values can overlap the other calls;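 note: a rise in the Bmi1 reporter signal indicates esBAF inhibition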
Env fusion inh: inhibitors of HIV-1 Env-driven cell-cell fusion, primary screen, HeLa-JRFL effector, CEM21 target cells, luciferase. inhibition, % at 12.3 µM. 1.1% of 360,000 active;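 active = mean replicate inhibition score of at least 50 and every replicate individually at or above 50; inconclusive = only one of the two criteria met; inactive = mean below 50 and not all replicates reaching 50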
MITF TRPM1 HTS: activators of MITF-driven TRPM1 promoter reporter, primary screen, cell-based, SK-MEL-5, luciferase, single point; activation, % at 12.5 µM; 0.75% of 300,000 active; SK-MEL-5 TRPM1-promoter luciferase, 24 h; % of positive control, neutral wells = 0; AID 588334, 2011;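 active = mean activation of at least 80% with every replicate also reaching 80%; inconclusive = mean reaches 80% but some replicate falls short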
Wnt act: Wnt/beta-catenin pathway activators, primary screen, cell-based, plate reader, single point | Wnt/beta-catenin reporter cell assay, activator | activation, % at 9.35 µM | 1.2% of 300,000 active; in the data active = activation above about 30%, passing the limit was not always enough; inconclusive = no clear call, values can overlap the other calls
miR-122 sensor: miR-122 Renilla sensor signal increase in Huh7, primary screen, miR-122 inhibitor project, cell-based, single point, plate reader | Huh7 miR-122 Renilla luciferase sensor, 48 h; neutral wells = 0, positive control = 100 | activation (reporter increase), % at 12.5 µM | 0.3% of 340,000 active | AID 602342, 2012;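 active = mean replicate activation score at least 90 and every replicate individually at or above 90; inconclusive = only one of the two criteria met; inactive = neither criterion met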;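 note: higher luciferase means less miR-122 activity so hits act as miR-122 inhibitors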
Large screens that a line does not name were inactive; [ ] = dose if it differs, or a comment. The list is not random: actives were taken first. Their share in the collection is about 3.4%.

COc1cc(SC)ccc1C(=O)Nc1ccccc1	esBAF inh inconclusive, Wnt act 33.9 (no result: MITF TRPM1 HTS)
COc1ccc(NS(=O)(=O)c2cc(S(C)(=O)=O)ccc2C)cc1	none (no result: esBAF inh, miR-122 sensor)
CCCCn1c(NC(=O)c2ccc(Br)o2)c(S(=O)(=O)c2ccccc2)c2nc3ccccc3nc21	miR-122 sensor 165 (no result: Wnt act)
O=[N+]([O-])c1ccc(S(=O)(=O)Nc2cccc(-c3ccc(N4CCOCC4)nn3)c2)cc1	none
CCC(=O)Nc1ccc2c(c1)C(=O)N(C)[C@@H]1CC[C@H](CC(=O)NCCc3ccccc3)O[C@H]1CO2	none (no result: MITF TRPM1 HTS, Wnt act)
O=S(=O)(N[C@H]1CC[C@@H](CCn2cc(-c3ccccc3F)nn2)O[C@H]1CO)c1ccc(Cl)cc1	none (no result: MITF TRPM1 HTS, Wnt act, miR-122 sensor)
O=C(COC(=O)CC1CCCC1)Nc1cc2c(cc1Cl)C(=O)c1ccccc1C2=O	esBAF inh 50, Wnt act 39
C[C@H](CO)N1C[C@H](C)[C@H](CN(C)C(=O)C2CCCCC2)Oc2ncc(-c3cccc(F)c3)cc2C1=O	none (no result: MITF TRPM1 HTS, Wnt act)
CN1CCN(C(c2ccc(Cl)cc2)c2cc(Cl)c3cccnc3c2O)CC1 (configuration not stated)	none
COC(=O)Nc1nnc(-c2ccccc2Cl)s1	MITF TRPM1 HTS 88 (no result: Env fusion inh, Wnt act)
Cc1ccccc1OCC1Cc2c(nc(N)c(C#N)c2N)O1 (configuration not stated)	esBAF inh 49 (no result: Env fusion inh)
CC(C)N1CCC2(CC1)Oc1ccc(Br)cc1C1CC(c3cccnc3)=NN12 (configuration not stated)	none (no result: MITF TRPM1 HTS, miR-122 sensor)
COc1ccc(CCNC(=O)CSc2nc3ccsc3c(=O)n2Cc2ccccn2)cc1OC	esBAF inh 43 (no result: Env fusion inh, MITF TRPM1 HTS)
O=C(Nc1cc(C(F)(F)F)ccc1N1CCCCC1)c1cccc([N+](=O)[O-])c1	Env fusion inh 98
C[C@H](CO)N1C[C@H](C)[C@H](CN(C)C(=O)Nc2ccc3c(c2)OCO3)Oc2ccc(NC(=O)c3ccncc3)cc2C1=O	none (no result: Env fusion inh, MITF TRPM1 HTS, Wnt act)
CCOC(=O)c1ccc2nc(C)c(CCC(C)=O)c(Cl)c2c1	esBAF inh 63 (no result: Env fusion inh, MITF TRPM1 HTS, Wnt act)
CCCCNC(=O)C1CC(c2cccc([N+](=O)[O-])c2)=NO1 (configuration not stated)	esBAF inh 90, MITF TRPM1 HTS 89, Wnt act 38
NC[C@H](Cc1ccccc1)NCCCCC1CCCCC1	none
CCn1c(C)nc2cc(C(=O)N/N=C/c3ccc(O)cc3)ccc21	none (no result: esBAF inh, miR-122 sensor)
COc1cccc(-c2nnc(NC(=O)c3ccc(S(=O)(=O)N4CC(C)OC(C)C4)cc3)o2)c1 (configuration not stated)	Env fusion inh 55 (no result: esBAF inh)
Cc1ccc(/C=C/C(=O)NCc2cccs2)cc1	esBAF inh 46 (no result: Wnt act)
Cc1ccoc1C(=O)Nc1cccc2ccccc12	esBAF inh 42
C[C@@H]1CN([C@H](C)CO)C(=O)c2cc(N(C)C)ccc2O[C@@H](C)CCCCO[C@@H]1CN(C)C(=O)Nc1ccc2c(c1)OCO2	none (no result: MITF TRPM1 HTS, Wnt act)
CO[C@H]1CN(C)C(=O)c2ccc(NS(C)(=O)=O)cc2OC[C@H](C)N(Cc2cccnc2)C[C@@H]1C	none (no result: Env fusion inh, MITF TRPM1 HTS, Wnt act)
COc1cc(SC)ccc1C(=O)Nc1nc2ccccc2[nH]1	Env fusion inh 92.5
Cc1ccc(CNC(=O)COc2cc(O)c3c(c2)OC(C)(C)CC3=O)cc1	none (no result: Env fusion inh)
CCn1cc(S(=O)(=O)CC(=O)Nc2cc(C)on2)c2ccccc21	none (no result: Wnt act)
N#C/C(=C\c1ccc[nH]1)C(=O)Nc1ccccc1F	esBAF inh 71, Wnt act 33
CCCCNC(=O)c1ccc2c(OCC)n(CCCC)nc2c1	none (no result: miR-122 sensor)
COc1ccc(S(=O)(=O)NNC(=O)C2Cc3c(ccc4ccccc34)O2)cc1 (configuration not stated)	Env fusion inh 85 (no result: Wnt act)
Cc1ccc(-c2ccc(/C=N/NC(N)=S)o2)cc1	Wnt act 58.0 (no result: esBAF inh, MITF TRPM1 HTS)
C[C@H]1CN([C@@H](C)CO)C(=O)c2cc(C#Cc3cccnc3)cnc2O[C@@H]1CN(C)Cc1ccncc1	none (no result: MITF TRPM1 HTS, Wnt act)
COc1ccc(S(=O)(=O)N(C)C[C@@H]2Oc3c(NC(=O)Nc4ccc(C(F)(F)F)cc4)cccc3C(=O)N([C@@H](C)CO)C[C@@H]2C)cc1	none (no result: MITF TRPM1 HTS, Wnt act)
CC1CCC/C(=C\Nc2ccc(O)cc2)C1=O (configuration not stated)	none (no result: MITF TRPM1 HTS, Wnt act)
C[C@H](NC(=O)[C@@H]1[C@@H](CO)[C@@H]2Cn3c(cccc3=O)[C@@H]2N1Cc1ccncc1)c1ccccc1	none (no result: Env fusion inh, MITF TRPM1 HTS, Wnt act)
O=C(CNc1cccc(F)c1)N1CCc2ccccc2C1	esBAF inh 51.4, MITF TRPM1 HTS inconclusive, Wnt act 36.0

High-throughput results from PubChem.
